# PfHsp90 set2 = growth inhibition of PfHsp90-expressing yeast, primary screen, antimalarial PfHsp90 inhibitor project, S. cerevisiae, BacTiter-Glo luminescence, single point, set 2 | BacTiter-Glo ATP, 48 h; yeast lacking PDR1 and PDR3 efflux regulators | inhibition, % at 9.4 µM | 310,000 compounds, 0.32% hits | AID 504621, 2011;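 active = every replicate shows inhibition above about 80%, whatever the replicate mean, limit read from the data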;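 also: 0% = DMSO neutral controls and 100% = 20 µM radicicol positive controls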
# TIM10 inh = growth inhibitors of isogenic TIM10 control yeast, primary screen, counter-screen for tim10-1 yeast inhibitor project, luminescence, uHTS | AID 463195, 2010 | S. cerevisiae TIM10 strain growth, BacTiter-Glo luminescence, 24 h | 330,000 compounds, 1.4% hits | inhibition, % at 10 µM;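 active = inhibition of 40% or more at the single tested concentration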;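 also: wild-type TIM10 isogenic control strain grown at permissive 25 °C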
# tim10-1 inh = growth inhibitors of tim10-1 mutant yeast, primary screen, luminescence, uHTS; inhibition, % at 20 µM; S. cerevisiae tim10-1 ts strain growth, BacTiter-Glo, 24 h; 330,000 compounds, 2.2% hits;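 active = inhibition of at least 40%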;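 also: mutant grown at 25 °C; 0% = DMSO wells with yeast and 100% = wells holding no yeast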
# tim23-1 inh = growth inhibitors of tim23-1 mutant yeast, primary screen, luminescence, uHTS. S. cerevisiae tim23-1 growth, BacTiter-Glo luminescence, 24 h. inhibition, % at 20 µM. 330,000 compounds, 1.3% hits. AID 463212, 2010;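 active = growth inhibition of the mutant yeast at or above 50%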;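 also: temperature-sensitive mutant grown at 25 °C; plate controls were DMSO-treated mutant yeast for no effect and medium wells lacking yeast for full effect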
# V-ATPase pHluor = regulators of yeast V-ATPase proton pumping, primary screen, pHLuorin cytosolic pH fluorescence | 350,000 compounds, 0.37% hits | S. cerevisiae | response, % at 10 µM; in the data active = response mostly above about 7.3%, no sharp cut-off; inactive = mostly below about 5.4%; also: actives read high
# TIM10 conf = growth inhibitors of wild-type TIM10 yeast, confirmation, counter-screen for tim10-1 synthetic lethality project, single concentration, luminescence, S. cerevisiae. shares compounds with TIM10 inh. S. cerevisiae tim10 strain growth, BacTiter-Glo luminescence, 24 h. inhibition, % at 10 µM. 4,600 compounds, 63% hits;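 active = inhibition of yeast growth at or above a set limit in either of two replicates at 10 µM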;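 also: this counterscreen used the strain with wild-type TIM10; 0% = yeast with DMSO and 100% = medium wells lacking yeast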
# Numbers without * were called inactive; · = not tested or not shown; ! = not confirmed by another sample. Rows were chosen to be rich in hits. Some 3.7% of all compounds tested hit in one or more screens of this group.
SMILES,PfHsp90 set2,TIM10 inh,tim10-1 inh,tim23-1 inh,V-ATPase pHluor,TIM10 conf
Cc1ccc(C(=O)Oc2ccc(C(=O)COC(=O)C3CC(=O)N(Cc4ccco4)C3)cc2)cc1 (configuration not stated),·,41*,40,21,7,13
COc1cc(CNCCN(C)C)c(Br)cc1OC1CCCC1,23,-8,5,14,0,·
Cc1cc(NC(=O)CCCS(=O)(=O)c2nc(-c3cccs3)cc(C(F)(F)F)n2)no1,21,49*,39,4,-5,37*
COc1ccc(C(=O)O/N=C(\N)c2ccccn2)cc1,72,42*,34,49,0,36*
COc1ccc(C(=O)Nc2ccc3nc(C)sc3c2)cc1S(=O)(=O)N1CCOCC1,·,·,·,·,0,·
CN1C(=O)[C@H]2[C@@H](c3ccc(C(F)(F)F)cc3)N[C@]3(CCCN(CC4CCCCC4)C3=O)[C@H]2C1=O,·,·,·,·,4,·
CN(C)c1ccc(N=Cc2nc(-c3ccccc3)oc2OC(=O)c2cccc(Br)c2)cc1,-18,5,12,17,-4,·
c1ccc(CNc2ncnc3ccccc23)cc1,16,81*!,8,-21,2,-16
CC1(C)C([N+](=O)[O-])C(c2ccc(Cl)cc2)NC(c2ccc(Cl)cc2)C1[N+](=O)[O-] (configuration not stated),-14,42*,37,30,4,38*
CSc1nsc(SCC(=O)Nc2ccc(Cl)c(C(=O)O)c2)n1,5,8,-12,-5,0,·
Cc1noc(NS(=O)(=O)c2ccc(NC(=O)C(F)(F)C(F)(F)C(F)(F)F)cc2)c1C,·,4,-5,9,-2,·
CC(=O)N1CCc2c(sc(NC(=O)CS(=O)(=O)c3ccc(F)cc3)c2C(N)=O)C1,·,-2,4,16,-2,·
COc1ccc(-c2nc(CN3CCC(C(=O)NC4CCCC4)CC3)c(C)o2)cc1OC,-1,4,-2,-6,1,·
O=C(Nc1ccc(F)cc1)C1CCN(S(=O)(=O)c2ccc3[nH]c(=O)oc3c2)CC1,11,74*,-8,-7,3,6
CCCCCOC(=O)c1[nH]c2c(c1C)C(=O)C(C(=O)OC)C(C)C2 (configuration not stated),12,43*,39,48,-3,37*
C/C(=N\NC(=O)c1ccc(-n2cnnn2)cc1)c1ccc(Cl)cc1,-19,-15,-8,-10,-1,·
NCCC(=O)NC[C@H]1O[C@@H](n2cnc3c(N)ncnc32)[C@H](O)[C@@H]1O,-9,-13,-4,22,-2,·
Cc1ccc(C(=O)Cn2cnc3ccccc3c2=O)cc1C,14,53*,-6,33,-1,34*
O=C(N/N=C\c1ccc([N+](=O)[O-])s1)C1COc2ccccc2O1 (configuration not stated),-9,-52,-12,-11,10,·
CCCCNC(=O)[C@]1(C)CCC[C@@]2(C)C3CC[C@@]4(C)C[C@]3(CCC21)CC4=O (some centres not stated),6,59*,-2,27,4,15
C=CCNC(=S)N/N=C/c1cccc([N+](=O)[O-])c1,-13,47*,38,33,-2,40*
COc1ccc(C2/C=C\CN(S(=O)(=O)c3ccc(C)cc3)CC(=O)N2Cc2cccc(F)c2)cc1 (configuration not stated),-9,-5,20,45,1,·
COc1ccc2c(c1)C(c1ccc(C)o1)=NNC(c1ccccc1)=N2,·,27,22,20,-1,·
COc1ccc2occ(C(=O)c3cccs3)c2c1,-17,42*,7,28,-2,39*
COc1ccc(CN(C)C(=O)CCCNC(=O)c2ccc(Cl)cc2)cc1,-11,-21,3,-5,1,·
SMILES,PfHsp90 set2,TIM10 inh,tim10-1 inh,tim23-1 inh,V-ATPase pHluor,TIM10 conf
CCOC(=O)c1cc(CC)sc1NC(=O)c1cc(OCC)c(OCC)c(OCC)c1,·,12,18,-5,-8,·
N/C(=N\OC(=O)c1cccc(Br)c1)c1ccccn1,20,59*,33,47,2,42*
CCC(=O)Nc1ccc(C(=O)OCc2ccccc2Cl)cc1,29,58*,37,33,-1,48*
COc1ccc(-c2cn3cc(C(F)(F)F)cc(Cl)c3n2)cc1,8,52*,29,31,1,37*
Cc1nc2ccccc2c2c(N)cccc12,4,·,·,·,1,·
COc1ccccc1-c1nn(Cc2ccccc2)cc1C(=O)NCC(c1ccco1)N1CCCC1 (configuration not stated),14,0,13,12,-1,·
COc1ccc(-n2c3c(cc(C(=O)NCC(=O)c4ccccc4)c2=O)C(=O)CC(C)(C)C3)cc1,-9,-1,6,4,2,·
COc1ccc(OC)c(CNS(=O)(=O)c2c(C)nc3scc(C)n3c2=O)c1,23,1,-3,1,-3,·
Nc1ccc(C23CC4CC(CC(C4)C2)C3)cc1,-7,42*,15,34,0,23
COc1ccc(-c2cc3nc(-c4ccccc4)cc(N4CCN(C(=O)c5ccccc5)CC4)n3n2)cc1,·,·,·,·,-1,·
COc1ccccc1C1CC(c2ccccc2)=NN1C(=S)Nc1ccccc1 (configuration not stated),0,41*,16,30,-3,26
C#CCOCCOCCOCCNc1nc(N2CCN(C(=O)CCCCCCCCCCNC(=O)[C@H](CCCCN)n3cc(C[C@@H](C)CC)nn3)CC2)nc(N2CCN(C(=O)CCCCCCCCCCNC(=O)[C@H](CCCN=C(N)N)n3cc(C[C@@H](C)CC)nn3)CC2)n1,-9,-6,29,47,-8,·
Cc1ccc(-n2c(SCC(=O)OC(C)C)nnc2-c2ccncc2)cc1,-6,14,21,18,-2,·
COc1cc(NC(=O)CSc2cc(C)c3cc(C)cc(C)c3n2)c(C(=O)O)cc1OC,7,45*,10,40,2,18*
COc1cc(OC)cc(C(=O)O/N=C(\N)c2ccccn2)c1,·,1,3,23,-2,·
COc1cccc(C(=O)Nn2c(-c3cccs3)nc3ccccc3c2=O)c1OC,2,41*,33,23,0,35*
O=c1c2cc(N3CCOCC3)ccc2[nH]c(=S)n1CCCN1CCN(c2ccccc2F)CC1,·,47*,26,16,·,24*
Cc1cc(C)cc(NC(=O)CCn2c(=O)c3cccn3c3ccccc32)c1,1,15,38,17,0,·
COC(=O)[C@@]12CCCCN1[C@H](c1ccc(-c3ccccc3)c(OC)c1)[C@H]1C(=O)N(C)C(=O)[C@H]12,0,7,1,0,2,·
CCN(CC)S(=O)(=O)c1ccc(N/N=C/c2cc(OC)c(OC)cc2OC)nc1,-18,-29,-16,-40,0,·
Cc1c(C(=O)Nc2nc3ccccc3[nH]2)oc2c(Cl)cccc12,-12,44*,4,45,-4,24
Cc1ccc(-c2csc(N)n2)cc1,-15,·,·,·,-4,·

# Screens (PubChem BioAssay)
